Bioassay records: PubChem BioAssay, University of Kansas High Throughput Screening Laboratory
A selection: hits, their analogues and other compounds. The true share with any hit is near 3.6%.
Pf apPOL inh = Pf-apPOL inhibitors, biochemical, fluorescence | actives 0.25% (n = 210,000) | Plasmodium falciparum apicoplast DNA polymerase (apPOL) | Recombinant Pf-apPOL, molecular beacon fluorescence, 1.5 h | inhibition, % at 10 µM | AID 1794808, 2022
mHTT CaM bind = mutant huntingtin-calmodulin interaction inhibitors – biochemical, AlphaScreen, primary screen | inhibition, % at 15 µM | AlphaScreen His-mHTT/GST-CaM binding, luminescence | actives 3.6% (n = 190,000) | P42858
Large screens that a line does not name were inactive. Rule as the data show it: active = inhibition above about 50%; inactive = the rest.

Cc1[nH]nc(-c2cccs2)c1C(=O)NN=Cc1ccc([N+](=O)[O-])s1	none (no result: mHTT CaM bind)
Cc1ccc2oc(C(=O)N3CCN(c4cccc(C(F)(F)F)c4)CC3)cc2n1	mHTT CaM bind 72
CCOc1ccc(Cn2c(-c3nonc3N)nc3ccccc32)cc1OCC	none
O=C(NC(Nc1cccc([N+](=O)[O-])c1)C(Cl)(Cl)Cl)c1cccc(Cl)c1 (stereo not drawn)	mHTT CaM bind 86
COc1ccc(C=C2Oc3cc(OCC(=O)O)ccc3C2=O)cc1	Pf apPOL inh 61
COCCn1cc2c3c(cccc31)CN(C(=O)COc1ccccc1)CC2	mHTT CaM bind 55
CC1CCN(c2ccc(N3CCC(C(=O)NCc4ccccn4)CC3)nn2)CC1	mHTT CaM bind 71.0
Cc1cccc2nc(CSc3ncc(C#N)c(N)n3)cc(=O)n12	none
CC(C)c1ccc(-n2nnnc2SCC(=O)Nc2ccc(S(N)(=O)=O)cc2)cc1	none
CCOc1cc(/C=C2/SC(=Nc3cccc(C(=O)O)c3)NC2=O)ccc1OC	mHTT CaM bind 51.0
CC1=NN(C(=O)C(C)C)C(O)(c2ccc(Br)cc2)C1 (stereo not drawn)	none
CCn1c(-c2ccccc2)csc1=Nc1ccc(S(=O)(=O)O)cc1	none
Cc1ccc(C)c(N2CCN(C(=O)C3CCN(c4cncnc4N(C)C)CC3)CC2)c1	mHTT CaM bind 60
CCN1C(=O)C(O)(CC(=O)c2ccccc2OC)c2ccccc21 (stereo not drawn)	none
COCc1cc(=O)[nH]c(-c2ccncc2)n1	none
OC(CN1CCN(C/C=C/c2ccccc2)CC1)Cn1c2ccccc2c2ccccc21 (stereo not drawn)	mHTT CaM bind 100
COC(=O)c1ccsc1NC(=O)CSc1ccc(F)cc1	none
O=C(CC1SC(=Nc2ccc(O)cc2)NC1=O)Nc1ccc(F)cc1 (stereo not drawn)	none
Cc1oc(C2CCN(S(=O)(=O)c3cccc(C#N)c3)CC2)nc1C(=O)N1CCCC1	none
COC(=O)c1cnc2nc(C)ccc2c1NCc1ccccc1	none
Cc1ccnc(N2CCC(C(=O)Nc3ccc(Br)cc3F)CC2)n1	none
O=C(Nc1cccc(F)c1)c1ccc(N2CCC(NCc3ccccc3O)C2)nc1 (stereo not drawn)	none
CCN(CC)C(=O)c1cc2cn(C3CC3)cc2s1	none
CCN1CCn2c3c(c4cc(Cl)ccc42)CCCC31 (stereo not drawn)	none
Cc1nc(-c2cnccn2)nc2c1CCC(=O)N2Cc1ccco1	none
Cn1ccc2c(-c3cccnc3)cc3c(c21)C1CCC3C1 (stereo not drawn)	none
O=C(CN(C1CCCCC1)S(=O)(=O)c1ccc(Br)cc1)NC1CC1	none
O=C(CSc1nc2ccc([N+](=O)[O-])cc2[nH]1)Nc1cccc2c1C(=O)c1ccccc1C2=O	none
COc1cc(S(=O)(=O)NCc2ccc3c(c2)OCO3)c(OC)cc1Br	none
O=C1C(=Cc2ccc3ccccc3n2)Oc2cc(O)ccc21	none
Cc1ccc(C2=N/C(=C/c3ccc(-c4cccc([N+](=O)[O-])c4)o3)C(=O)O2)cc1	none
N/C(=N\OCc1cccc(C(F)(F)F)c1)c1nonc1N	none
OC(CN1CCN(c2ccccc2)CC1)Cn1c2ccccc2c2ccccc21 (stereo not drawn)	none
Cc1cccc(C(=O)N2CCCC(COc3ccc(C(=O)NC(C)C)cc3)C2)c1 (stereo not drawn)	none
Cc1ccc(NC(=O)c2cc(S(=O)(=O)NC3CCCCC3)ccc2F)cc1Cl	none
CCc1ccc(NC(=O)Cn2c(CC)nc3c(c2=O)CN(Cc2ccccc2)CC3)cc1	none
Cc1ccc(C(=O)N2CCCCC2CCN2CCOCC2)cc1 (stereo not drawn)	none
CCOC(=O)COc1ccc2c(c1)OC(=CC=Cc1ccccc1)C2=O	none
CN(CC(=O)NCCc1ccccc1)S(=O)(=O)c1ccc2[nH]c3c(c2c1)CCCC3	none
COCCNC(=O)C1CCN(Cc2cc3ccccc3n2Cc2cccc(Cl)c2)CC1	mHTT CaM bind 91
COc1ccc(CCN2CC(C(=O)NCc3cc(C)ccc3C)CC2=O)cc1OC (stereo not drawn)	none
Cc1cc(C)cc(NC(=O)N2CCC3(CC2)Nc2cc(F)ccc2-n2cccc23)c1	mHTT CaM bind 71
COc1ccc2c(c1)c(=O)c1ccccc1n2CC(=O)Nc1ccc(C(F)(F)F)cc1	none
O=C1CSC(c2cc3c(cc2Br)OCO3)N1c1ccccc1 (stereo not drawn)	none
Cc1ccccc1C(=O)N1CCCC(c2ccnc(-c3ccc(F)cc3)n2)C1 (stereo not drawn)	mHTT CaM bind 73
CCC(Sc1nc2n[nH]c(C)c2c(=N)n1-c1cccc(Cl)c1)C(=O)NCCOC (stereo not drawn)	mHTT CaM bind 61
O=C(Nc1ccccc1C(F)(F)F)OCCCN1CCC2(CCC(c3ccccc3)CC2)C1=O (stereo not drawn)	mHTT CaM bind 92.6
Cc1noc(C)c1S(=O)(=O)N1CCC(CC(=O)NC2CC2)CC1	none
CCOc1ccc(N2COc3cc4c(cc3C2)OCO4)cc1	none
C=C[C@@H]1c2ccccc2N(S(=O)(=O)c2ccc(C)cc2)[C@H](c2ccc(C(F)(F)F)cc2)C1(C#N)C#N	none
O=C1NC(=O)N(Cc2ccco2)C(=O)/C1=C/c1cn(CCOc2ccc(F)cc2)c2ccccc12	none
O=C1OC(c2ccccc2Br)=N/C1=C\C(Cl)=C\c1ccccc1	none
Cc1ccc2c(C(=O)NCc3ccccc3C)cc(NC(=O)C(C)C)cc2n1	mHTT CaM bind 54
COc1ccccc1CN=Cc1[nH]c2ccc(Br)c(Cl)c2c1O	mHTT CaM bind 71
c1ccc(CCN2CCc3nc(N4CCN(c5ccccn5)CC4)ncc3C2)cc1	mHTT CaM bind 60
COc1cccc(CNC(=O)N2CCC3(CC2)Nc2ccccc2-n2cccc23)c1	mHTT CaM bind 61
C=CCN1C(=O)C(O)(CC(=O)c2ccc(C)cc2C)c2ccccc21 (stereo not drawn)	mHTT CaM bind 60.0
Oc1ccc(/C=N/n2cnnc2)c(O)c1	none (no result: Pf apPOL inh)
COc1ccc(NC(=O)C2CC2)c2ncccc12	none
COc1cc2c(c([N+](=O)[O-])c1)NC(C(C)C)C1CC=CC21 (stereo not drawn)	mHTT CaM bind 97.0
Cc1ccc(-n2ccnc(NC(=O)c3cccc(F)c3)c2=O)cc1C	none
COc1ccccc1[C@@H]1C(c2cccc(C)c2)=NN(c2ccc(Br)cc2)[C@H]1C(=O)N1CCOC1=O	none
O=[N+]([O-])c1ccc(N2CCCCC2)nc1	none
N#CC1=C(N)N(c2ccc(Br)cc2)C2=C(C(=O)CCC2)C1c1ccsc1 (stereo not drawn)	none
Cc1ccc(S(=O)(=O)c2cc3c(=O)n4ccccc4nc3n(Cc3ccco3)c2=N)cc1	mHTT CaM bind 52
O=C(c1ccccc1F)N1CCC(n2nc(-c3ccsc3)ccc2=O)CC1	mHTT CaM bind 86.0
Cc1ccc(NS(=O)(=O)c2ccc3c4c(cccc24)C(=O)N3)c(C)c1	none
COc1cc(-c2[nH]nc3c2C(c2ccc(C(F)(F)F)cc2)C(C#N)=C(N)O3)cc(OC)c1OC (stereo not drawn)	mHTT CaM bind 90
COc1ccc(N2C=C(C(=O)N3CCCC3)S(=O)(=O)c3ccccc32)cc1	none
Cc1ccc(-c2csc(Nc3ccc(F)cc3)n2)cc1	none
